Results reported in PubChem BioAssay (EPA / NIEHS).
Activity calls are given as the source filed them. How the source made its calls: active means hit-call score of the fitted dose curve at least 0.9, where 1 is the maximum; inactive means score below 0.9.

Key:
Settings in all cases: mRNA level, 48 h; actives raise or lower the signal
[1] = read-out: Apoptosis regulator Bcl-2 (Homo sapiens) (UniProt P10415); assay: LTEA_HepaRG_BCL2: Life Technologies and Expression Analysis (LTEA) Assay for Bcl-2 gene using HepaRG (AID 2283475)
Outline: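 Plated human HepaRG cells are exposed to test chemicals for 48 h across eight concentrations from 100 uM downward in half-log steps (0.5% DMSO). BCL2 expression is then measured by qRT-PCR with housekeeping normalisation and fitted bidirectionally against vehicle.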

[2] = read-out: Bcl-2 (BID) gene, BID (gene 637); assay: LTEA_HepaRG_BID: Life Technologies and Expression Analysis (LTEA) Assay for Bcl-2 (BID) gene using HepaRG (AID 2283476)
Outline: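 Cells are plated, cultured 48 h, switched to serum-free induction medium, then dosed 48 h (100 uM top, half-log steps, 0.5% DMSO). RNA is isolated and BID expression read by qRT-PCR.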

[3] = read-out: Caspase-3 (Homo sapiens) (UniProt P42574); assay: LTEA_HepaRG_CASP3: Life Technologies and Expression Analysis (LTEA) Assay for cysteine-aspartic acid protease (CASP3) using HepaRG (AID 2283477)
Outline: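 In HepaRG liver cells dosed for 48 h at up to 100 uM (eight-point, duplicate), CASP3 expression changes are scored by qRT-PCR. Activity is fitted in both directions with 0.5% DMSO as baseline.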

[4] = read-out: Cytochrome P450 (CYP24A1), CYP24A1 (gene 1591); assay: LTEA_HepaRG_CYP24A1: Life Technologies and Expression Analysis (LTEA) Assay for Cytochrome P450 (CYP24A1) using HepaRG (AID 2283478)
Outline: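 Human liver HepaRG cultures receive each chemical for 48 h across an eight-point half-log series topping at 100 uM in 0.5% DMSO. Induction or suppression of CYP24A1 mRNA is scored relative to vehicle after housekeeping-gene normalization.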

[5] = read-out: Cytochrome P450 (CYP1A2), CYP1A2 (gene 1544); assay: LTEA_HepaRG_CYP1A2: Life Technologies and Expression Analysis (LTEA) Assay for Cytochrome P450 (CYP1A2) using HepaRG (AID 2283479)
Outline: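 Assesses CYP1A2 mRNA in human HepaRG liver cells after 48 h chemical exposure at up to 100 uM. Values come from qRT-PCR with bidirectional curve fitting relative to DMSO.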

[6] = read-out: cysteine-aspartic acid protease (CASP8), CASP8 (gene 841); assay: LTEA_HepaRG_CASP8: Life Technologies and Expression Analysis (LTEA) Assay for cysteine-aspartic acid protease (CASP8) using HepaRG (AID 2283480)
Outline: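 qRT-PCR readout of CASP8 mRNA, normalized to three housekeeping genes, after 48 h chemical exposure of HepaRG cells; 8-point half-log series, top 100 uM, 0.5% DMSO vehicle. Bidirectional curve fitting against DMSO baseline.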

[7] = read-out: Cytochrome P450 (CYP2B6), CYP2B6 (gene 1555); assay: LTEA_HepaRG_CYP2B6: Life Technologies and Expression Analysis (LTEA) Assay for Cytochrome P450 (CYP2B6) using HepaRG (AID 2283481)
Outline: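 Using 48 h treatment of HepaRG cells in serum-free induction medium, concentrations spanned half-log steps from 100 uM in 0.5% DMSO vehicle. CYP2B6 mRNA induction or loss is scored by qRT-PCR against DMSO.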

[8] = read-out: Cytochrome P450 2C19 (Homo sapiens) (UniProt P33261); assay: LTEA_HepaRG_CYP2C19: Life Technologies and Expression Analysis (LTEA) Assay for CYP2C19 using HepaRG (AID 2283482)
Outline: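 Human HepaRG liver cells received test chemicals for 48 h (highest 100 uM, half-log dilutions in 0.5% DMSO). CYP2C19 mRNA induction or loss is read by multiplexed qRT-PCR and fitted in both directions versus vehicle.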

[9] = read-out: CYP2C8 (gene 1558); assay: LTEA_HepaRG_CYP2C8: Life Technologies and Expression Analysis (LTEA) Assay for CYP2C8 using HepaRG (AID 2283483)
Outline: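 HepaRG (human liver line), 48 h chemical exposure, 8-pt half-log series from 100 uM, 0.5% DMSO vehicle. Readout: CYP2C8 transcript by qRT-PCR, housekeeping-normalized. Bidirectional fit vs DMSO baseline.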

[10] = read-out: CYP2C9 (gene 1559); assay: LTEA_HepaRG_CYP2C9: Life Technologies and Expression Analysis (LTEA) Assay for CYP2C9 using HepaRG (AID 2283484)
Outline: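 HepaRG, 48 h dosing, 8-pt half-log series, top 100 uM, 0.5% DMSO vehicle. Read-out: CYP2C9 transcript by TaqMan qRT-PCR, housekeeping-normalized (ACTB/GAPDH/POLR2A). Gain or loss fitted vs DMSO baseline.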

Caspase-3 (Homo sapiens), sequence (P42574 whole entry, looked up): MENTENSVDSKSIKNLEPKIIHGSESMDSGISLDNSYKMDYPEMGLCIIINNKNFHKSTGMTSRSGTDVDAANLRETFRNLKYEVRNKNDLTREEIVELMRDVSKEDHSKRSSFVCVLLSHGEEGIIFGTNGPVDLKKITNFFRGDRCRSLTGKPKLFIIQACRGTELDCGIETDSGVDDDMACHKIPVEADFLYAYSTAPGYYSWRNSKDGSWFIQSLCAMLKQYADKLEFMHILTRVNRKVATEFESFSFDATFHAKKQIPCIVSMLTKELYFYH
Cytochrome P450 2C19 (Homo sapiens), sequence (P33261 whole entry, looked up): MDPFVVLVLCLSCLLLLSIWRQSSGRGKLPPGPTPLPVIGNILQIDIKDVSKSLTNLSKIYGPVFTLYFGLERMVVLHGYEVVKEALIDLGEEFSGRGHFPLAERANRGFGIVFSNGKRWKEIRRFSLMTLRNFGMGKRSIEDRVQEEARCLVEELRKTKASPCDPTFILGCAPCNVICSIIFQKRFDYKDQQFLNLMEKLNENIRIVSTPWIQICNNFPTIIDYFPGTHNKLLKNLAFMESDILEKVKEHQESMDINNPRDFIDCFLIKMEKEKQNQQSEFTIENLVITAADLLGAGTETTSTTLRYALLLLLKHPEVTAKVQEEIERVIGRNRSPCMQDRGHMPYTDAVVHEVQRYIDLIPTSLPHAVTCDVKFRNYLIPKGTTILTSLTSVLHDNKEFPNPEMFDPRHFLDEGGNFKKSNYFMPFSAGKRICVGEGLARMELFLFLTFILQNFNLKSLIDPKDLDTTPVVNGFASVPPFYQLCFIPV
Apoptosis regulator Bcl-2 (Homo sapiens), sequence (P10415 whole entry, looked up): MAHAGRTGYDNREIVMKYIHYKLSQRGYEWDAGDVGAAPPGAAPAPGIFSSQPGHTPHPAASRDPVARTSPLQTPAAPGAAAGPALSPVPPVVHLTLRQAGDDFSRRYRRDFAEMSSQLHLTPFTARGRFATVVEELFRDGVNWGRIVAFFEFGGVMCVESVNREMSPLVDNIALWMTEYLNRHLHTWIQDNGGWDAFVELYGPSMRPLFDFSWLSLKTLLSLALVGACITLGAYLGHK

| SMILES | outcome [1] | outcome [2] | outcome [3] | outcome [4] | outcome [5] | outcome [6] | outcome [7] | outcome [8] | outcome [9] | outcome [10] | AC50 [5] | AC50 [3] | AC50 [7] | AC50 [8] | AC50 [9] | AC50 [10] |
| --- | --- | --- | --- | --- | --- | --- | --- | --- | --- | --- | --- | --- | --- | --- | --- | --- |
| CC1=CC(=O)CC(C)(C)C1 | inactive | inactive | inactive | inactive | inactive | inactive | inactive | inactive | inactive | inactive |  |  |  |  |  |  |
| CC(C)CCCCCCOC(=O)c1ccc(C(=O)OCCCCCCC(C)C)c(C(=O)OCCCCCCC(C)C)c1 | inactive | inactive | inactive | inactive |  | inactive | inactive | inactive | inactive | inactive | 14.4 µM (active) |  |  |  |  |  |
| CN(C)c1ccc(Cc2ccc(N(C)C)cc2)cc1 | inactive | inactive |  | inactive |  | inactive |  |  |  |  | 13 µM (active) | 50 µM (active) | 1.6 µM (active) | 12.5 µM (active) | 90.6 µM (active) | 90.8 µM (active) |
| Oc1ccc2c(c1)-c1ccccc1C2 | inactive | inactive | inactive | inactive |  | inactive |  | inactive | inactive | inactive | 21.4 µM (active) |  | 50 µM (active) |  |  |  |
| COC(=O)c1ccccc1O | inactive | inactive | inactive | inactive | inactive | inactive | inactive | inactive | inactive | inactive |  |  |  |  |  |  |
| COc1ccc(-n2nc(C(F)F)cc2-c2ccc(S(C)=O)cc2)cc1 (stereo not given) | inactive | inactive | inactive | inactive |  | inactive |  |  | inactive | inactive | 50 µM (active) |  | 13.4 µM (active) | 26.8 µM (active) |  |  |
| Cc1c(-c2cccnc2)c2ccccc2n1CCCCC(=O)O | inactive | inactive | inactive | inactive |  | inactive |  | inactive | inactive | inactive | 50 µM (active) |  | 35.9 µM (active) |  |  |  |
| O=C1OC(=O)C2C3C=CC(C3)C12 (stereo not given) | inactive | inactive | inactive | inactive | inactive | inactive | inactive | inactive | inactive | inactive |  |  |  |  |  |  |
| CC(C)CCCCCCCOC(=O)CCCCC(=O)OCCCCCCCC(C)C | inactive | inactive | inactive | inactive | inactive | inactive | inactive | inactive | inactive | inactive |  |  |  |  |  |  |
| CCCCCCCCCCCCCCCO | inactive | inactive | inactive | inactive | inactive | inactive | inactive | inactive | inactive | inactive |  |  |  |  |  |  |
| Cn1c(=O)c2c(ncn2C)n(C)c1=O | inactive | inactive | inactive | inactive | inactive | inactive |  | inactive | inactive | inactive |  |  | 50 µM (active) |  |  |  |
| CC(=O)c1ccc2c(c1)[C@H](NC(=O)c1ccc(F)cc1)[C@@H](O)C(C)(C)O2 | inactive | inactive | inactive | inactive | inactive | inactive |  |  | inactive | inactive |  |  | 68.4 µM (active) | 16.3 µM (active) |  |  |
| CCCCCCCCO | inactive | inactive | inactive | inactive | inactive | inactive | inactive | inactive | inactive | inactive |  |  |  |  |  |  |
| COCCOc1cc2cc(C(=O)NC3CCN(C(C)C)CC3)n(CC(=O)Nc3ccc(Cl)cn3)c2cn1 | inactive | inactive | inactive | inactive |  | inactive |  |  |  |  | 2.12 µM (active) |  | 70.6 µM (active) | 66.8 µM (active) | 61.8 µM (active) | 62.2 µM (active) |
| Cc1ccc(N)cc1O | inactive | inactive | inactive | inactive |  | inactive | inactive | inactive | inactive | inactive | 26.8 µM (active) |  |  |  |  |  |
| CC1(C)C(=O)N(Br)C(=O)N1Br | inactive | inactive | inactive | inactive |  | inactive |  | inactive | inactive | inactive | 37.5 µM (active) |  | 7.06 µM (active) |  |  |  |
| COC(=O)CC(=O)OC | inactive | inactive | inactive | inactive | inactive | inactive |  |  | inactive | inactive |  |  | 1.93 µM (active) | 3.31 µM (active) |  |  |
| CCOCCOCCOCCO | inactive | inactive | inactive | inactive | inactive | inactive | inactive | inactive | inactive | inactive |  |  |  |  |  |  |
| CC(C)=CCCC(C)CCO (stereo not given) | inactive | inactive | inactive | inactive |  | inactive |  | inactive | inactive | inactive | 50 µM (active) |  | 11.7 µM (active) |  |  |  |
| CC(=O)OC[C@H]1O[C@@](COC(C)=O)(O[C@H]2O[C@H](COC(C)=O)[C@@H](OC(C)=O)[C@H](OC(C)=O)[C@H]2OC(C)=O)[C@@H](OC(C)=O)[C@@H]1OC(C)=O | inactive | inactive | inactive | inactive | inactive | inactive | inactive | inactive | inactive | inactive |  |  |  |  |  |  |
